# Laboratory results from the supplement of paper PMC4466140.
# B1: unnamed (peptide)
# chain: SLSRRRFSLPSMPNV
# Target: AgAbp1
# Test: SPOT peptide array binding signal intensity (averaged, normalized) (arbitrary units (background-subtracted, floor 0; scale differs between SH3 domains)); higher = stronger binding of the SH3 domain to the peptide
# Procedure, shortened: (§1)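 Spot intensities were captured after detection with anti-GST antibody, an HRP-linked anti-mouse secondary and luminol, and quantified with Genespotter. The probes were GST-fused SH3 domains from four yeast species, produced in E. coli BL21(DE3), purified on glutathione Sepharose and incubated at 10 μg/ml overnight at 4°C on cellulose-bound synthetic 15-mer peptides with cysteines replaced by serines. Binding signal is the normalized, background-subtracted spot intensity averaged over replicates, and its arbitrary units differ between domains.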
row,Binder,SPOT peptide array binding signal intensity
1,B1,83.5

# Target: AgBbc1
# Test: as above
# Procedure, shortened: as §1
row,Binder,SPOT peptide array binding signal intensity
1,B1,114

# Target: AgBem1-D1
# Test: as above
# Procedure, shortened: as §1
row,Binder,SPOT peptide array binding signal intensity
1,B1,418

# Target: AgBzz1-D1
# Test: as above
# Procedure, shortened: as §1
row,Binder,SPOT peptide array binding signal intensity
1,B1,44.5

# Target: AgBzz1-D2
# Test: as above
# Procedure, shortened: as §1
row,Binder,SPOT peptide array binding signal intensity
1,B1,72.5

# Target: AgCyk3
# Test: as above
# Procedure, shortened: as §1
row,Binder,SPOT peptide array binding signal intensity
1,B1,6.5

# Target: AgFus1
# Test: as above
# Procedure, shortened: as §1
row,Binder,SPOT peptide array binding signal intensity
1,B1,404

# Target: AgHof1
# Test: as above
# Procedure, shortened: as §1
row,Binder,SPOT peptide array binding signal intensity
1,B1,158

# Target: AgHse1
# Test: as above
# Procedure, shortened: as §1
row,Binder,SPOT peptide array binding signal intensity
1,B1,1010

# Target: AgLsb1
# Test: as above
# Procedure, shortened: as §1
row,Binder,SPOT peptide array binding signal intensity
1,B1,1240

# Target: AgLsb4
# Test: as above
# Procedure, shortened: as §1
row,Binder,SPOT peptide array binding signal intensity
1,B1,41.5

# Target: AgMyo5
# Test: as above
# Procedure, shortened: as §1
row,Binder,SPOT peptide array binding signal intensity
1,B1,3

# Target: AgNbp2
# Test: as above
# Procedure, shortened: as §1
row,Binder,SPOT peptide array binding signal intensity
1,B1,97.5

# Target: AgRvs167
# Test: as above
# Procedure, shortened: as §1
row,Binder,SPOT peptide array binding signal intensity
1,B1,5

# Target: AgSho1
# Test: as above
# Procedure, shortened: as §1
row,Binder,SPOT peptide array binding signal intensity
1,B1,28

# Target: AgSla1-D1-D2
# Test: as above
# Procedure, shortened: as §1
row,Binder,SPOT peptide array binding signal intensity
1,B1,60

# Target: AgSla1-D3
# Test: as above
# Procedure, shortened: as §1
row,Binder,SPOT peptide array binding signal intensity
1,B1,6

# Target: CaAbp1-D1
# Test: as above
# Procedure, shortened: as §1
row,Binder,SPOT peptide array binding signal intensity
1,B1,872

# Target: CaAbp1-D2
# Test: as above
# Procedure, shortened: as §1
row,Binder,SPOT peptide array binding signal intensity
1,B1,370

# Target: CaBbc1
# Test: as above
# Procedure, shortened: as §1
row,Binder,SPOT peptide array binding signal intensity
1,B1,471

# Target: CaBem1-D1
# Test: as above
# Procedure, shortened: as §1
row,Binder,SPOT peptide array binding signal intensity
1,B1,112

# Target: CaBzz1-D1
# Test: as above
# Procedure, shortened: as §1
row,Binder,SPOT peptide array binding signal intensity
1,B1,183

# Target: CaBzz1-D2
# Test: as above
# Procedure, shortened: as §1
row,Binder,SPOT peptide array binding signal intensity
1,B1,189

# Target: CaCyk3
# Test: as above
# Procedure, shortened: as §1
row,Binder,SPOT peptide array binding signal intensity
1,B1,87.5

# Target: CaFus1
# Test: as above
# Procedure, shortened: as §1
row,Binder,SPOT peptide array binding signal intensity
1,B1,1080

# Target: CaHof1
# Test: as above
# Procedure, shortened: as §1
row,Binder,SPOT peptide array binding signal intensity
1,B1,0.5

# Target: CaHse1
# Test: as above
# Procedure, shortened: as §1
row,Binder,SPOT peptide array binding signal intensity
1,B1,62.8

# Target: CaLsb1
# Test: as above
# Procedure, shortened: as §1
row,Binder,SPOT peptide array binding signal intensity
1,B1,13

# Target: CaLsb4
# Test: as above
# Procedure, shortened: as §1
row,Binder,SPOT peptide array binding signal intensity
1,B1,52.5

# Target: CaMyo5
# Test: as above
# Procedure, shortened: as §1
row,Binder,SPOT peptide array binding signal intensity
1,B1,14.5

# Target: CaNbp2
# Test: as above
# Procedure, shortened: as §1
row,Binder,SPOT peptide array binding signal intensity
1,B1,282

# Target: CaRvs167
# Test: as above
# Procedure, shortened: as §1
row,Binder,SPOT peptide array binding signal intensity
1,B1,27

# Target: CaRvs167-3
# Test: as above
# Procedure, shortened: as §1
row,Binder,SPOT peptide array binding signal intensity
1,B1,152

# Target: CaSho1
# Test: as above
# Procedure, shortened: as §1
row,Binder,SPOT peptide array binding signal intensity
1,B1,477

# Target: CaSla1-D1-D2
# Test: as above
# Procedure, shortened: as §1
row,Binder,SPOT peptide array binding signal intensity
1,B1,471

# Target: CaSla1-D3
# Test: as above
# Procedure, shortened: as §1
row,Binder,SPOT peptide array binding signal intensity
1,B1,133

# Target: ScAbp1
# Test: as above
# Procedure, shortened: as §1
row,Binder,SPOT peptide array binding signal intensity
1,B1,94
